Reference: PubChem BioAssay (EPA / NIEHS)
A structure can be active in one record and inactive in another. Activity calls are given as the source filed them. Rule for the calls: active = hit-call score of the fitted dose curve at least 0.9, where 1 is the maximum; inactive = score below 0.9.

Read-out: Plasminogen Activator Inhibitor-1 (PAI1), SERPINE1 (gene 5054)
Test: BSK_BF4T_PAI1: BioMAP Diversity Plus: BF4T Assay for Plasminogen Activator Inhibitor-1 (PAI1) Biomarker Activity (AID 2284273)
Conditions: primary human bronchial epithelial cells with fibroblasts
Experimental: BSK_BF4T is a cell-based, multiplexed-readout assay that uses bronchial epithelial cells and dermal fibroblasts, a human vascular primary cell, with measurements taken at 24 hours after chemical dosing in a microplate: 96-well plate.BSK_BF4T_PAI1 is an assay component measured in the BSK_BF4T assay. It measures PAI-1 antibody related to regulation of gene expression using ELISA technology.Data from the assay component BSK_BF4T_PAI1 was analyzed at the endpoint, BSK_BF4T_PAI1, in the positive analysis fitting direction relative to DMSO as the negative control and baseline of activity. Using a type of binding reporter, gain or loss-of-signal activity can be used to understand protein changes. To generalize the intended target to other relatable targets, this assay endpoint is annotated to the 'cytokine' intended target family, where the subfamily is 'plasmogen activator inhibitor'.
The levels of cell surface (or secreted, indicated by the prefix "s") biomarker endpoints were measured by ELISA. Overt cytotoxicity to cells in confluent adherent cultures (all systems other than the BT system) was assessed by measuring total protein levels using sulforhodamine B (SRB) staining in parallel cultures at the time of biomarker measurements, indicated as SRB endpoints. For proliferation assays for adherent cell types, individual cell types are cultured at sub-confluence and relative cell numbers quantified by SRB staining at time points optimized for each system (48 h: 3C and CASM3C systems; 72 h: BT and HDF3CGF systems; 96 h: SAg system). SRB was performed by staining cells with 0.1% SRB after fixation with 10% TCA and reading wells at 560 nm.Viability and proliferation of PBMC (T cells) was quantified by Alamar Blue reduction for the SAg and BT systems. For PBMC viability (referred to as PBMC Cytotoxicity within the assay endpoint names), cells were plated (75,000/well in a 96-well plate) and then chemical samples added for 1 h before addition of activators, SEB and TSST-1 (20 ng/mL final concentration each). Cells were incubated for 90 h. Then, Alamar Blue (20 uL/well) (Invitrogen, Cat DAL1100) was added for 6 h, and the plates were read with a fluorescence microplate reader at 546/580 nm (excitation/emission). For PBMC proliferation, cells were plated and activated as above but incubated for only 16 h prior to addition of Alamar Blue. Plates were read after 6 h.

**Q.** `CC(O)C(F)(F)C(F)(F)F` (stereo not given) was tested. Which outcome did it give?
**A.** Its outcome is “inactive”.

**Q.** `O=S(=O)(F)C(F)(F)C(F)(F)C(F)(F)C(F)(F)C(F)(F)C(F)(F)C(F)(F)C(F)(F)F` was tested. Which outcome did it give?
**A.** Its outcome is “inactive”.

**Q.** Which outcome does the source give for `O=C(O)C(F)(OC(F)(F)C(F)(F)C(F)(F)F)C(F)(F)F` (stereo not given) here?
**A.** The outcome was “inactive”.

**Q.** `FC(F)(F)C(F)(C(F)(F)F)C(F)(F)C(F)(F)CC1CO1` (stereo not given) was tested. Which outcome did it give?
**A.** Its outcome is “inactive”.

**Q.** With `OCC(F)(F)OC(F)(F)C(F)(F)OC(F)(F)C(F)(F)OC(F)(F)F` as the molecule, how does the outcome read?
**A.** Its outcome is “inactive”.

**Q.** And the AC50?
**A.** The AC50 was 25.6 µM (active).

**Q.** `O=C(O)C(F)(F)OC(F)(F)C(F)(F)OC(F)(F)C(=O)O` was tested. Which outcome did it give?
**A.** Its outcome is “inactive”.

**Q.** How did the outcome turn out when `OCC(F)(F)OC(F)(F)C(F)(F)OC(F)(F)CO` was run?
**A.** Its outcome is “inactive”.

**Q.** How did the outcome turn out when `COC(=O)C(F)(F)C(F)(F)OC(F)(C(F)(F)F)C(F)(F)OC(F)=C(F)F` (stereo not given) was run?
**A.** Its outcome is “inactive”.

**Q.** For `C=CC(=O)OCC(F)(F)C(F)F`, which outcome is on record?
**A.** Its outcome is “inactive”.

**Q.** For `O=C(O)C(F)(F)OC(F)(F)C(F)(F)OC(F)(F)F`, which outcome is on record?
**A.** The outcome was “inactive”.

**Q.** Which outcome does the source give for `OCC(F)(F)OC(F)(F)C(F)(F)OC(F)(F)C(F)(F)OC(F)(F)CO` here?
**A.** The outcome was “inactive”.

**Q.** How did the outcome turn out when `O=C(O)C=CC(F)(C(F)(F)F)C(F)(F)F` was run?
**A.** Its outcome is “inactive”.

**Q.** For `NC(=O)C(F)(F)C(F)(F)F`, which outcome is on record?
**A.** The outcome was “inactive”.

**Q.** For `O=C(O)C(F)(F)C(F)(F)C(=O)O`, which outcome is on record?
**A.** The outcome was “inactive”.
